The values below come from PubChem BioAssay AID2315 (National Center for Advancing Translational Sciences (NCATS), 2010).

Structures are written as SMILES. About 27,000 (9.3%) of roughly 290,000 compounds were called active. No stated cut-off is given here; in the data, active means inhibition mostly above about 28% (no sharp cut-off); inactive means mostly below about 43%. Many of the other results were omitted from the sample, so actives are more common in it than they were.

The assay is described as follows: A qHTS for Small Molecule Inhibitors of Shiga Toxin. Further: 0% is about no effect. The conditions noted are these: Vero cells, Shiga toxin protein synthesis inhibition reporter; at 38.7 µM, hits give high values.
Regarding `Cc1ccc(-n2cc(CN(C)Cc3nccn3C)c(-c3cccc(C)c3)n2)cc1`, the inhibition is -6.37% (inactive).

Consider `Cc1cccc(NC(=O)c2nc(S(=O)(=O)Cc3ccccc3)ncc2Cl)c1`, for which the inhibition is 34.1% (active).

Take `CN1CCN(S(=O)(=O)c2cccc(C(=O)Nc3cccc(S(N)(=O)=O)c3)c2)CC1`: the inhibition is 13.4% (inactive).

Regarding `COc1ccc(NC2CCCN(C(=O)c3ccncc3)C2)cc1` (stereo not drawn), the inhibition was -17.1% (inactive).

On to `COc1ccc(NC(=O)c2ccccc2[N+](=O)[O-])cc1OC`, for which the inhibition is 9.2% (inactive).

For the molecule `Cc1cc(C(=O)CSc2nc(N)cc(=O)[nH]2)c(C)n1-c1cccc(F)c1`, the inhibition is 3.21% (inactive).

Take `CCC(C)N1CC(=O)N2Cc3[nH]c4ccccc4c3C[C@H]2C1=O` (stereo partly drawn): the inhibition was -5.65% (inactive).

On to `N#Cc1c(NC(=O)CCCl)sc2c1CCCCC2`, for which the inhibition was 25% (inactive).

As for `CCOC(=O)Nc1ccc(NC(=O)OCC)cc1`, the inhibition is 52.3% (active).

With `Cc1ccc(O)c(NC(=O)COc2cc(C)ccc2C)c1`, the inhibition is -27.8% (inactive).

In the case of `O=C1CCCc2nn(-c3ccccc3)nc21`, the inhibition was 54.6% (active).

Take `C=C1/C(=C\C=C2\CCCC3(C)C2CCC3C(C)/C=C/C(O)C2CC2)CC(O)CC1O` (stereo not drawn): the inhibition is -5.18% (inactive).

In the case of `COc1ccc(S(=O)(=O)N(C)CC(=O)Nc2ccc3c(c2)OCCO3)cc1OC`, the inhibition is 24.6% (inactive).

With `COc1ccc(NC(=O)CCC(=O)Nc2cc(OC)c(NC(=O)c3ccco3)cc2OC)c(OC)c1`, the inhibition is 2.68% (inactive).

As for `CCc1ccc(-c2nnn(Cc3nn[nH]n3)n2)cc1`, the inhibition was -3.04% (inactive).

As to `Cc1ccc(OCCCC(=O)NC(C)c2ccccc2)c(C)c1` (stereo not drawn), the inhibition was 7.36% (inactive).

Regarding `O=C(NCCN1CCOCC1)c1ccc2c(c1)ncn2C1CCCC1`, the inhibition is -8.3% (inactive).

Consider `CCn1ccnc1CNC(=O)CC1C(=O)NCCN1Cc1ccc(F)cc1Cl` (stereo not drawn), for which the inhibition was -5.69% (inactive).

For `Cc1cccc(C(=O)Nc2ccccc2N2CCN(c3ccc(F)cc3)CC2)c1`, the inhibition is -3.83% (inactive).

For `COc1cc(C(=O)NCc2ccncc2)cc(Br)c1OCc1ccccc1`, the inhibition was -9.85% (inactive).

On to `COC(=O)c1cccc(N(C(=O)CNC(=O)c2cccs2)C(C(=O)NCC2CCCO2)c2ccc(OC)c(OC)c2)c1` (stereo not drawn), for which the inhibition is 22.3% (inactive).

Consider `CCn1nccc1C(=O)Nc1ccc(S(=O)(=O)NC23CC4CC(CC(C4)C2)C3)cc1`, for which the inhibition is -9.86% (inactive).

Consider `Cc1ccc(NC(=O)CN2C(=O)NC(C)(c3ccc(Cl)cc3)C2=O)c(Br)c1` (stereo not drawn), for which the inhibition is -4.27% (inactive).

Consider `Cc1ccc2nc3c(cc(C(=O)NCCc4ccccc4)c(=N)n3CC3CCCO3)c(=O)n2c1` (stereo not drawn), for which the inhibition was -3.67% (inactive).

Consider `CCn1cc(/C=C(\NC(=O)c2ccc(C)cc2)C(=O)NCCN2CCOCC2)c2ccccc21`, for which the inhibition is 1.24% (inactive).

On to `COc1ccccc1OCCOc1ccc(/C=C2\C(=N)N3N=C(C)SC3=NC2=O)cc1`, for which the inhibition was 2.39% (inactive).

Take `O=C(C[n+]1cc(Br)cc2ccccc21)c1ccc(F)cc1`: the inhibition is -6.12% (inactive).

`COc1ccc(OCC(=O)N2CCOCC2)cc1`: the inhibition was 51.9% (inactive).

On to `COc1cccc(N(CC(=O)Nc2cccc(F)c2)S(C)(=O)=O)c1`, for which the inhibition was 12.9% (inactive).

For the molecule `O=[N+]([O-])c1ccccc1NCc1ccc(Cl)cc1`, the inhibition was 48.7% (active).

With `CC(=O)Nc1ccc(C(=O)CSc2nc3ccc(C)cc3[nH]2)cc1`, the inhibition is 23.5% (inactive).

For the molecule `O=S(=O)(c1ccccc1)c1nc(Cc2ccccc2)oc1N1CCOCC1`, the inhibition is -8% (inactive).

In the case of `COc1ccc(CNC(=O)C(C)NCc2ccccc2Cl)cc1` (stereo not drawn), the inhibition is -9.04% (inactive).

As for `CCN(CC)C(=O)CSc1nc2ccccc2o1`, the inhibition is 67.4% (active).

On to `COc1cc(C)c(C)cc1S(=O)(=O)N1CCCc2ccccc21`, for which the inhibition was 16.5% (inactive).

On to `COc1ccccc1-c1nnc(SCC(=O)N2CC(C)CC(C)C2)o1` (stereo not drawn), for which the inhibition is -7.49% (inactive).

Regarding `COc1ccccc1CCCNC(=O)C1CCC(=O)N(CCN2CCOCC2)C1` (stereo not drawn), the inhibition was -25.5% (inactive).

As to `O=C(Nc1ccc(N2CCOCC2)cc1)c1ccc(-c2ccccc2[N+](=O)[O-])o1`, the inhibition was 46.4% (active).

Take `COc1ccc(CCNC(=O)c2ccccc2OCc2ccccc2)cc1`: the inhibition is 14.7% (inactive).

Regarding `Cc1ccccc1CSc1nnc(-c2ccccc2)c(=O)[nH]1`, the inhibition is -6.33% (inactive).

For `CCOC(=O)n1c(SCC(=O)N(CC)CC)nc2ccccc21`, the inhibition is -11% (inactive).

Turning to `N#Cc1ccc(CSc2nnc(-c3ccccn3)n2-c2ccc(Cl)cc2)cc1`, the inhibition was 9.81% (inactive).

For the molecule `CC(=O)c1cccc(NC(=O)c2cc(C)nn2-c2ccccc2)c1`, the inhibition was 30.5% (inactive).

As for `COc1cc2c(cc1OC)/C(=C/C(=O)c1ccc(NC(C)=O)cc1)NCC2`, the inhibition was -6.51% (inactive).

Turning to `CCOC(=O)c1c(C)[nH]c(C2=NNC(=NC(C)COC)SC2)c1C` (stereo not drawn), the inhibition is 75.1% (active).

Turning to `CCSc1nsc(NC(=O)Nc2ccccc2OC)n1`, the inhibition is 27.4% (active).

On to `O=S(=O)(c1ccccc1)N1CN(Cc2ccc(F)cc2)c2nc3ccccc3nc21`, for which the inhibition was 45.9% (active).

On to `Cc1nc(C)c(C(=O)Nc2ccc(C)c(F)c2)o1`, for which the inhibition is 0.239% (inactive).

As for `O=C(CC1Nc2ccccc2NC1=O)Nc1ccccc1NC(=O)CC1Nc2ccccc2NC1=O` (stereo not drawn), the inhibition was 73.6% (active).

For the molecule `Cc1ccn(CCC(=O)N2c3ccccc3CC2C)n1` (stereo not drawn), the inhibition is -3.39% (inactive).

Consider `CN(C)CCCn1c(=O)n(Cc2ccccc2)c(=O)c2c3c(sc21)CCCCC3`, for which the inhibition is -7.1% (inactive).

Take `Cc1nc2ccc(C(=O)N3CCN(c4ccccc4)CC3)cc2s1`: the inhibition is 11.9% (inactive).

With `COc1ccc(CNC(=O)C2CCN(C(=O)c3ccccc3)CC2)cc1`, the inhibition is -21.8% (inactive).

Regarding `COc1ccc(-c2c(NC(=O)c3ccco3)oc3ccc(Cl)cc3c2=O)cc1`, the inhibition was -2.04% (inactive).

As to `O=C(Nc1ccc2nccnc2c1)c1ccco1`, the inhibition is 98.5% (active).

In the case of `Cc1cccc(-c2nc(Nc3ccc(O)cc3)c3ccccc3n2)c1`, the inhibition is -1.6% (inactive).

Take `O=C1c2ccccc2C(=O)N1c1cccc2ccccc12`: the inhibition is 25.6% (inactive).

For the molecule `CN(C)c1ccc(/C=N/NC(=O)C(O)c2ccc(Br)cc2)cc1` (stereo not drawn), the inhibition was 20.6% (inactive).

Turning to `CC1(C(=O)NCCc2c[nH]c3ccccc23)C=CC2(CCCCC2)N1C(=O)c1ccccc1` (stereo not drawn), the inhibition is 14.3% (inactive).

Take `CC(C)c1ccc(Nc2nnc(SCC(=O)c3nnc(-c4ccccc4)o3)s2)cc1`: the inhibition is 58.9% (active).

With `CC1(C)c2[nH]c3ccccc3c2C[C@H]2C(=O)N(N)CC(=O)N21`, the inhibition was 11.8% (inactive).

Consider `COc1ccc(NC(=O)CNC(=O)Cn2ccc3ccccc3c2=O)c(OC)c1`, for which the inhibition was -5.3% (inactive).

Consider `C/C(=N\NC(=O)Cc1ccc(Cl)cc1)c1ccccn1`, for which the inhibition was 13.2% (inactive).

For `Cc1cccc(C)c1-n1c(C)cc(/C=C2\C(=O)NN(c3ccccc3)C2=O)c1C`, the inhibition is -7.74% (inactive).

Regarding `COc1ccc(CSc2nnnn2-c2ccc(O)cc2)cc1F`, the inhibition was 19.9% (inactive).

Turning to `Cn1c(=O)[nH]c(=O)c2c1[nH]c(=S)n2Cc1ccccc1`, the inhibition is -6.6% (inactive).

Take `CCOC(CNC(=O)C(=O)NCC(c1ccco1)N1CCN(c2ccc(OC)cc2)CC1)OCC` (stereo not drawn): the inhibition is 14.3% (inactive).

Turning to `O=C1/C(=C/c2cccs2)SC(=S)N1C1CCS(=O)(=O)C1` (stereo not drawn), the inhibition is -16.1% (inactive).

For the molecule `CC1CCN(C(=O)/C(=C\c2ccccc2)NC(=O)c2ccccc2)CC1`, the inhibition was 5.08% (inactive).

On to `O=C(Nc1ccc(NC(=O)c2ccco2)c(Cl)c1)c1cccc([N+](=O)[O-])c1`, for which the inhibition was 15.6% (inactive).

As for `COc1ccc2c(C(=O)c3ccc(C)cc3)n(CCC(N)=O)[n+]([O-])c2c1`, the inhibition is 7.71% (inactive).

With `COC(=O)c1ccccc1NC(=O)CSc1nc2c(c(=O)[nH]1)CCC2`, the inhibition is -2.68% (inactive).

On to `OCCC1CN(Cc2cnc(-c3ccccc3)s2)CCN1CCc1ccccc1` (stereo not drawn), for which the inhibition was -10.1% (inactive).

As for `CCc1ccc(-c2nc(SCC(=O)NC3CCCC3)n[nH]2)cc1`, the inhibition is 22.7% (active).

Turning to `CC(C)[C@H](NC(=O)N1CCn2c1nc1ccccc12)C(=O)NCCc1ccccc1`, the inhibition was 31.8% (inactive).

Turning to `Cc1ccc(NC(=O)CN(C)C(=O)COC(=O)C(C)(C)Oc2ccc(Cl)cc2)cc1`, the inhibition was -9.8% (inactive).

Consider `COc1cccc(NC(=O)COc2cc(C)cc3oc(=O)cc(C)c23)c1`, for which the inhibition was -4.63% (inactive).

In the case of `O=C(CNC(=O)C(c1ccccc1)c1ccccc1)N/N=C\c1ccc2c(c1)OCO2`, the inhibition was 66.2% (active).

In the case of `CC(C)(C)NC(=O)CSC(=Nc1ccccc1F)NC#N`, the inhibition was 33.9% (active).

For the molecule `COc1cccc(OCc2nnc3n2N=C(c2ccccc2)C(CC(=O)O)S3)c1` (stereo not drawn), the inhibition is -9.17% (inactive).

Consider `C/C(N)=C(/C#N)C(=O)COC(=O)C1=NN(c2ccccc2)C(=O)CC1`, for which the inhibition is -13.8% (inactive).

For the molecule `O=C(N/N=C/c1ccc([N+](=O)[O-])o1)c1cn(-c2ccccc2)nc1-c1ccc(F)cc1`, the inhibition was 8.71% (inactive).

In the case of `S=C(c1ccc(-c2ccccc2)o1)N1CCCCC1`, the inhibition was 98.2% (active).

Turning to `O=C(Nc1cccc(S(=O)(=O)N2CCCCC2)c1)c1ccc2c(c1)OCO2`, the inhibition is 21.9% (inactive).

As for `O=C(CCNS(=O)(=O)c1cccs1)N1CCN(c2ccc(F)cc2)CC1`, the inhibition is -7.67% (inactive).

Take `C=CCOc1cccc(C2NC(=O)c3ccccc3O2)c1` (stereo not drawn): the inhibition is 5.66% (inactive).

In the case of `Cc1cc(C)nc(SCc2cn3c(C)cc(C)nc3n2)n1`, the inhibition was 2.5% (inactive).

Take `Cc1ccc(C(=O)NCC(=O)NCc2cc(=O)n(C)c(=O)n2C)cc1`: the inhibition is -10.2% (inactive).

Take `CC(C)C(=O)Nc1cccc(NC(=O)c2ccc([N+](=O)[O-])cc2Cl)c1`: the inhibition was 16.6% (inactive).

As to `O=C(CSc1nnc(-c2ccc([N+](=O)[O-])cc2)o1)Nc1ccccn1`, the inhibition is 88.1% (active).

In the case of `COc1ccc(/C=C/C(=O)OCC(=O)Nc2cccc(Oc3ccccc3)c2)c(OC)c1`, the inhibition was -4.44% (inactive).

With `CC(C)C(=O)Nc1ccc2oc(=O)ccc2c1`, the inhibition was 31% (inactive).

Turning to `CCC(=O)NC(=S)Nc1ccc(NC(=O)c2ccco2)c(Cl)c1`, the inhibition was 46.1% (inactive).

On to `CCN(CCCNC(=O)c1ccc2c(c1)NC(=O)CN2C)c1cccc(C)c1`, for which the inhibition is -5.92% (inactive).

As for `Cc1cc(C(=O)COC(=O)CNC(=O)c2ccc(F)cc2)c(C)n1Cc1ccco1`, the inhibition was 109% (active).

Turning to `COc1ccc(Nc2cc(Sc3ccc(OC)cc3)ncn2)cc1`, the inhibition was 4.28% (inactive).

Consider `CCc1nc(N2CCN(C(C)=O)CC2)c2c3c(sc2n1)CCCC3`, for which the inhibition was -5.44% (inactive).

For `CCNC(=O)CSc1nc(-c2ccccc2)cs1`, the inhibition is 74.3% (active).

As a reminder, the inhibition is the change of the read-out against control, counted positive when it falls.
